Bioassay records as filed in PubChem.
DRD3 agonist: D3 dopamine receptor (human) agonism | D3R DiscoveRx beta-arrestin cells, luminescence, 90 min | 410,000 tested, 0.58% active | AID 652048 | P35462 | max activation, %; in the data active = max activation above about 30%; also: 0% is about no effect
Target sequence (P35462 whole entry, looked up): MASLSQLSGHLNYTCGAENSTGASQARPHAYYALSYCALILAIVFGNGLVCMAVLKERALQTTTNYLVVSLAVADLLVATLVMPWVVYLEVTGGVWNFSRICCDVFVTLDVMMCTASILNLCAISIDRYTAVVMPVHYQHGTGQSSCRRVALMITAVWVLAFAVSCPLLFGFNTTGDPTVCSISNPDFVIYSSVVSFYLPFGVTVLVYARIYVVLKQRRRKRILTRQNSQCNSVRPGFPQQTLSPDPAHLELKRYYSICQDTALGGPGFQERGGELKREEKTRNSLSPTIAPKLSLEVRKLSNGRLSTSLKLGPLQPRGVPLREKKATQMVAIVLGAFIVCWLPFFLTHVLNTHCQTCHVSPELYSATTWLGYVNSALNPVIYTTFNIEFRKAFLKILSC
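Cells at 1500/well, incubated overnight, then treated with pinned compounds (dopamine as control) for 90 min at 37 degrees C. DiscoveRx reagent added for 30 - 60 minutes at room temperature; luminescence read.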
D1 PAM: enhances dopamine response at the human D1 receptor; AID 504651; HEK293 TREx D1 cells, calcium flux, dopamine EC20 potentiation; 360,000 tested, 0.036% active; potentiation, % at 10 µM; in the data active = potentiation above about 30%; also: 0% is about no effect
D3 antag: D3 dopamine receptor (human) antagonism | D3R cells, DiscoveRx beta-arrestin luminescence, antagonist mode; active compounds read low | AID 652054 | max response, negative = inhibition, % | 360,000 tested, 2.5% active | P35462; in the data active = max response below about -50%; inconclusive = no clear call, values can overlap the other calls; also: % is scaled to controls: 0 for no effect and ±100 for the full control effect
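Cells expressing the human receptor were seeded at 1500 cells/well, incubated overnight at 37 degrees C in 5% CO2, then exposed to library compounds with dopamine controls for 90 minutes at 37 degrees C before luminescent detection.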
D1 antagonist: human D1 dopamine receptor antagonism; 360,000 tested, 3.2% active; HEK293 TREx D1 cells, calcium flux, dopamine EC80; active compounds read low; activity change, negative = inhibition, % at 10 µM; in the data active = activity change below about -30%; also: % is scaled to controls: 0 for no effect and ±100 for the full control effect
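Cells carrying a force-coupled, tetracycline-inducible human D1 receptor report calcium flux. Each well gets a 10 s baseline, compound with 180 s monitoring, then an EC80 dopamine stimulus with a second 180 s kinetic read.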
D1 ag: human D1 receptor agonism | 360,000 tested, 1% active | HEK293 T-REx D1 cells, calcium flux, agonist mode | activation, % at 2 µM | P21728; in the data active = activation above about 30%; also: 0% is about no effect
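Tetracycline-induced HEK293 TREx D1 cells, force-coupled to calcium signalling, were dye-loaded with a no-wash calcium kit. Compound was pin-added after a 10 s baseline. Fluorescence was read kinetically at 1 cycle/s for 180 s, with calcium rises flagged as agonism.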
Numbers without * were called inactive; ? = inconclusive; . = no result given; ! = a repeat was not active. Most compounds without a hit are left out; they make up all but 6% or so of the library.

SMILES	DRD3 agonist	D1 PAM	D3 antag	D1 antagonist	D1 ag
Cc1cccc(C(=O)NCC(=O)OCc2cc(=O)n3nc(C4CCCCC4)sc3n2)c1	7	-3	.	5	0
CC1(C(=O)O)CCN1C(=O)c1cccc(C(F)(F)F)c1 (stereo not drawn)	3	.	48	.	.
CCOC(=O)CSC1=C(C#N)C(=O)NC(c2ccc(OC)cc2)S1 (stereo not drawn)	-4	-1	-58*	.	-1
CCn1c(=N)c(C(=O)NCc2ccccc2)cc2c(=O)n3cc(C)ccc3nc21	9	2	.	-9	0
COc1cccc(CNC(=O)Cn2c(=O)ccc3cc(S(=O)(=O)N4CCC(C)CC4)ccc32)c1	-9	0	.	3	3
CC(C)c1ccc(CN(Cc2ccco2)c2cnc(S(C)(=O)=O)nc2C(=O)Nc2ccc(F)cc2)cc1	8	0	.	-20	6
COc1ccc(-c2nc(CSCC(=O)N3CCN(c4ccc(OC)cc4)CC3)c(C)o2)cc1	17	-5	.	-37*	4
COc1cccc(CNCCSc2nnnn2C)c1OCc1ccc(F)cc1	-2	0	.	-16	1
COc1ccc(C2C(Oc3ccccc3C)C(=O)N2Cc2ccc(F)cc2)cc1OC (stereo not drawn)	-11	-5	-69*	10	7
COc1ccc(-n2c(C)cc(/C=C3\SC(=S)N(Cc4ccco4)C3=O)c2C)cc1	1	-7	-1	-9	21
CCc1cccc(CC)c1NS(=O)(=O)c1ccc2c(c1)CCN2C(=O)C1CC1	3	-2	.	2	1
O=S(=O)(Nc1ccc(Cl)cn1)c1ccc(Cl)cc1	3	0	0	1	0
COc1ccc(Cn2c(O)c(C=Nc3ccc(OC)cc3)c3ccccc3c2=O)cc1	-3	2	0	5	2
Cn1c(=O)cc(SCC(=O)NCc2ccc(F)cc2)c2ccccc21	10	-3	6	0	0
C=CCc1cc(OC)ccc1OCC(O)CN1CCN(c2ccc(OC)cc2)CC1 (stereo not drawn)	18	-3	?	-7	6
Cc1ccc2c(c1)C(C)CC(C)(C)N2C(=O)NC1CCCCC1 (stereo not drawn)	8	-3	-54*	-6	3
[O-][n+]1cccc(CO)c1	-19	.	.	.	.
Cc1ccc(C(=O)c2cc3c(cc2N)OCCO3)cc1	3	-5	17	-76*	-1
CCOc1ccc(OCc2cccc(C(=O)Nc3ccc(CN4CCCCC4)cc3)c2)cc1	2	-9	-26	-30*	38*
O=C(O)Cn1c(SCc2ccccc2)nc2ccccc21	4	21	-53*	-2	2
COc1ccc(NC(=O)Nc2cccc(-c3cn4cccnc4n3)c2)cc1	2	-2	.	-1	-1
COc1ccc(Cn2c(CCC(=O)Nc3ccc(OC)c(Cl)c3)nc3cccnc32)cc1	-8	-2	.	5	4
COc1ccccc1-c1noc2c1C(=O)N(C(=O)OC(C)(C)C)CC2	-1	.	-10	.	.
CCCCNC(=O)c1nc(C2CCNCC2)oc1-c1ccccc1	2	.	9	.	.
Cc1cccc(NC(=O)c2ccc3c(=O)n4c(nc3c2)CCCCC4)n1	9	-8	1	-37*	3
SMILES	DRD3 agonist	D1 PAM	D3 antag	D1 antagonist	D1 ag
C=CC[C@@H](CC(=O)N(CCO)Cc1ccccc1)C(=O)N[C@@H](C)COC(=O)[C@@H](CC=C)CC(=O)OC(C)(C)C	4	.	17	.	.
O=[N+]([O-])c1ccc(O)c(/C=N/NC(=S)Nc2ccc(Cl)cc2Cl)c1	-2	-12	?	-40*	12
S=C(NC1CCCCC1)NC1CC2CCC(C1)N2Cc1ccccc1 (stereo not drawn)	-18	-4	-79*	-11	8
CC(=O)c1ccc(-c2ccc([C@H]3[C@@H]4C=CCC[C@@]4(C)C(=O)N3Cc3ccccc3)c(F)c2)cc1	48*	0	0	17	9
Cc1ccc(C)c(S(=O)(=O)N2CCN(C(=O)c3ccc(OCc4c(C)noc4C)cc3)CC2)c1	4	-1	-22	-31*	10
COc1ccc(NC(=O)CCc2nnc3n(C)c(=O)c4sccc4n23)cc1	3	-1	.	10	0
CCc1ccc(-n2c(=S)sc3c(=O)[nH]c(SCC(=O)NC4CCCCC4)nc32)cc1	-2	.	-51*	.	.
CCCCC(=O)Nc1ccnc(-c2cccnc2)n1	0	-2	27	-86*	220*
CCOC(=O)c1cc(S(=O)(=O)NCc2ccc(C)cc2)[nH]n1	-8	4	.	4	2
O=C(NCc1ccccc1)C1c2ccccc2OCC(=O)N1Cc1cccnc1 (stereo not drawn)	-5	.	-61*	.	.
Cc1ccc(C(=O)O)cc1NC(=S)NCCc1ccccc1	2	7	3	8	-1
COc1ccccc1CNC(=O)CCCn1c(=O)c2cccn2c2ccccc21	2	-4	.	-36*	26
CCCSC1=N/C(=C/c2ccsc2)C(=O)N1c1ccccc1	18	-13	-1	-38*	13
CSCCC(c1nnnn1C1CCCCC1)N1CCN(C/C=C/c2ccccc2)CC1 (stereo not drawn)	-10	.	-89*	.	.
Cc1cc(C)cc(NC(=O)C2CCCN(c3nnc(C)c4c(C)n(-c5ccccc5)nc34)C2)c1 (stereo not drawn)	24	-3	.	8	0
COc1ccc(NS(=O)(=O)c2ccc(N3CCOCC3)c(N)c2)cc1	15	7	14	-32*	23
CCc1ccc(NCc2cc3cc(OC)c(OC)cc3n(CC(=O)Nc3cc(C)ccc3C)c2=O)cc1	3	3	.	-3	2
CCN1CCN(c2ccc(NC(=O)c3cccc(F)c3)cc2Cl)CC1	-6	-6	-13	-36*	7
Cc1cc(Nc2cccc(F)c2)nc(-c2ccccc2O)n1	9	-9	6	-19	2
COc1ccccc1-c1noc2ncnc(Nc3ccccc3C)c12	0	4	?	-8	4
COc1ccc(-c2cc(C(=O)Nc3c(F)cc(F)cc3Br)no2)cc1	1	0	0	-3	3
O=C(c1cc(COc2ccc(F)cc2Cl)on1)N1CCN(C2CCCC2)CC1	-9	-3	-9	-44*	15
O=C(NNC(=O)C1CC2CCC1C2)c1sc2ccccc2c1Cl (stereo not drawn)	0	-5	11	-34*	3
Cc1ccc2nc(N3CCN(C)CC3)c(C#N)cc2c1	-15	-10	?	3	5
O=C(NCCc1cccs1)Nc1ccc2nc([C@@H]3O[C@H](CO)[C@@H](O)[C@H]3O)[nH]c2c1	3	.	32	.	.
Cc1cccc(N2CCN(C(=O)c3ccc(NC4=NC5CS(=O)(=O)CC5S4)cc3)CC2C)c1 (stereo not drawn)	0	0	12	8	0
CN1CCN(c2ccc(NC(=O)COc3ccccc3Cl)cc2)CC1	-20	-20	22	-70*	10
